# Laboratory results reported in publication PMC12618258.
# Tests used:
# Assay in all cases: cross-link between two proteins; cross-linking mass spectrometry
# [1] = molecular target: Large ribosomal subunit protein eL24 (UniProt P83731)
# [2] = molecular target: Large ribosomal subunit protein eL38 (UniProt P63173)
# [3] = molecular target: Large ribosomal subunit protein eL30 (UniProt P62888)
# [4] = molecular target: Large ribosomal subunit protein eL6 (UniProt Q02878)
# [5] = molecular target: Large ribosomal subunit protein uL3 (UniProt P39023)
substance,measurement,setting,value
"Large ribosomal subunit protein eL22, P35268",listed as a hit,[1],yes
same,listed as a hit,[2],yes
"Large ribosomal subunit protein eL31, P62899",listed as a hit,[1],yes
"Small ribosomal subunit protein uS4, P46781",listed as a hit,[3],yes
"Small ribosomal subunit protein uS5, P15880",listed as a hit,[4],yes
"Large ribosomal subunit protein eL13, P26373",listed as a hit,[5],yes
